# PubChem BioAssay AID1345085 (National Center for Advancing Translational Sciences (NCATS), 2018)
# Records with an inconclusive call do not appear. Values without a mark were called inactive. Calls of active or inactive are those of the source. Calls follow the shape of the dose curve; as a rule, active = well fitted cell-killing curve with a large enough effect; inconclusive = small, poorly fitted or top-dose-only effect, or effect the other way; inactive = no such curve, though single readings can be large or run the other way.
# Tested on: CASKI
# Experiment: Confirmatory qHTS for gynecologic anti-cancer compounds from libraries of approved drugs and bioactive compounds; also: nearly all actives have a fitted effect of over 55% in size
# Conditions: gynecologic cancer cell panel viability, ATPlite luminescence, 48 h; series mostly up to 57.6 µM; activity change, negative = viability loss: at the top concentration
# In short: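 Cells (1,000/well) plated 16 h, then exposed 48 h at 37 °C to 11 concentrations (1:3) from 57.5 uM to 0.977 nM. Viability by ATPlite luminescence after 15 min; IC50 derived, with HEK 293T used for selectivity index.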
# % is scaled to controls: 0 for no effect and ±100 for the full control effect; potency is read from the fitted curve at half-maximal effect.
Structure (SMILES),"activity change, negative = viability loss",Potency
Cc1c(C)n(Cc2ccc(-c3ccccc3C(=O)O)cc2)c2ccc(C(=O)N[C@@H](C)c3ccc([N+](=O)[O-])cc3)cc12,9.23%,
CNC1CCC(N(Cc2cccc(-c3ccncc3)c2)C(=O)c2sc3ccccc3c2Cl)CC1 (configuration not stated),,34.3 µM (active)
CNC(=O)CN1CCC(Oc2cc3c(Nc4cccc(Cl)c4F)ncnc3cc2OC)CC1,,10.9 µM (active)
O=c1[nH]c(=O)n([C@H]2C[C@H](O)[C@@H](CO)O2)cc1Br,-12.3%,
CC[C@@]1(O)C(=O)OCc2c1cc1n(c2=O)Cc2cc3c(CN(C)C)c(O)ccc3nc2-1,,1.09 µM (active)
Cc1cncc2cccc(S(=O)(=O)N3CCCN(C(=O)CN)C[C@@H]3C)c12,-17.1%,
Cc1nc(N)ncc1-c1nc(N2CCOCC2)c2sc(C(C)(C)O)cc2n1,,0.769 µM (active)
COc1cc(-c2nn(C3CCC(N4CCN(C(C)=O)CC4)CC3)c3ncnc(N)c23)ccc1NC(=O)c1cc2ccccc2n1C (configuration not stated),-12.4%,
CCc1nc(C(N)=O)c(Nc2ccc(N3CCC(N4CCN(C)CC4)CC3)c(OC)c2)nc1NC1CCOCC1,,11.9 µM (active)
CC[C@H](Nc1ncnc2nc[nH]c12)c1nc2cccc(F)c2c(=O)n1-c1ccccc1,-2.62% [at 10.7 µM],
Nc1cccc(-c2cc3c(Oc4cccc(O)c4)ncnc3[nH]2)c1,,7.69 µM (active)
Cc1ccc(C(=O)Nc2cccc(C(F)(F)F)c2)cc1-c1ccc2nc(NCCN3CCOCC3)ncc2c1,,12.2 µM (active)
COC(C(=O)N1Cc2[nH]nc(NC(=O)c3ccc(N4CCN(C)CC4)cc3)c2C1)c1ccccc1 (configuration not stated),,7.69 µM (active)
Cn1cc(-c2ccc3ncc(Cc4ccc5ncccc5c4)n3n2)cn1,11.8%,
COc1ccc2c(c1)c(CC(=O)O)c(C)n2C(=O)c1ccc(Cl)cc1,-4.55%,
O=C(c1ccc(F)c(F)c1Nc1ccc(I)cc1F)N1CC(O)([C@@H]2CCCCN2)C1,,17.2 µM (active)

Structure (SMILES),"activity change, negative = viability loss",Potency
Nc1ccccc1NC(=O)c1ccc(CNC(=O)OCc2cccnc2)cc1,,15.3 µM (active)
CN(C)c1ccc(-c2nc3ncc(Cl)c(N4CCN(CC(=O)Nc5nccs5)CC4)c3[nH]2)cc1,-25.2% [at 19.5 µM],
CC(C)c1nn(-c2c(Cl)cccc2Cl)c2nc(Cc3ccc(OCCO)cc3)[nH]c(=O)c12,,0.137 µM (active)
O=C1Cc2cc(CCN3CCN(c4nsc5ccccc45)CC3)c(Cl)cc2N1,1.02%,
Nc1ccccc1NC(=O)c1ccc(CNc2nccc(-c3cccnc3)n2)cc1,,8.63 µM (active)
O=C1N(c2ccccc2)c2ccccc2C1(Cc1ccncc1)Cc1ccncc1,8.36%,
CC[C@H](CC#N)OC(=O)N[C@@H](C)c1cccc(NC(=O)Nc2ccc(-c3cnco3)c(OC)c2)c1,-16.5%,
CCC1C(=O)N(C)c2cnc(Nc3ccc(C(=O)NC4CCC(N5CCN(CC6CC6)CC5)CC4)cc3OC)nc2N1C(C)C (configuration not stated),,6.11 µM (active)
COc1ccc(OC)c(-c2nnc3ccc(-c4ccc(OC)c(O[C@@H]5CCOC5)c4)nn23)c1,-14.3%,
COc1ccccc1N1CCN(CC(O)COc2cccc3ccccc23)CC1 (configuration not stated),-4.81%,
COc1cc(F)c(F)c(Nc2ccc(I)cc2F)c1NS(=O)(=O)C1(CC(O)CO)CC1 (configuration not stated),-27.6%,
COc1cc(Nc2ncc3c(n2)-c2ccc(Cl)cc2C(c2c(F)cccc2OC)=NC3)ccc1C(=O)O,,19.3 µM (active)
COCCOc1nc(-c2ccc(Cl)c(Cl)c2)n(-c2ccc(NC(=O)CCl)cc2)n1,0.971%,
Cc1cc(Nc2cc(N3CCN(C)CC3)nc(Sc3ccc(NC(=O)C4CC4)cc3)n2)n[nH]1,-30.6%,
C#C[C@]1(O)CC[C@H]2[C@@H]3CCC4=CC(=O)CC[C@@H]4[C@H]3CC[C@@]21CC,-2.14%,
Fc1cc(-c2cccc3ncc(-c4cnn(C5CCNCC5)c4)nc23)cc(F)c1CN1CCOCC1,,34.3 µM (active)
